Screening results deposited in PubChem BioAssay by National Center for Advancing Translational Sciences (NCATS).
Sampled rows, rich in hits. Any-hit rate of the full collection: about 12%.
JMJD2A Tudor – qHTS Assay for Inhibitors of JMJD2A-Tudor Domain; Lysine-specific demethylase 4A (Homo sapiens), O75164; 4.4% of 390,000 active; Potency, µM (doses to about 114 µM), for inactives: at the top dose activity change, negative = inhibition, usual class: inhibitors; AlphaScreen JMJD2A-Tudor / H3K4me3 peptide binding; further: on the % scale 0 is the no-effect control and ±100 the full control effect; nearly all actives have a fitted effect of over 50% in size
BAZ2B block – qHTS Assay for Inhibitors of BAZ2B | Bromodomain adjacent to zinc finger domain protein 2B (Homo sapiens), Q9UIF8 | AlphaScreen BAZ2B-H3K14Ac peptide displacement | Potency, µM (series often up to 114 µM), for the others: at the highest dose activity change, negative = inhibition, usual class: inhibitors | 4.4% of 360,000 active | AID 504333, 2011; further: on the % scale 0 is the no-effect control and ±100 the full control effect; nearly all actives have a fitted effect of over 60% in size
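Complex of BAZ2B and biotin-H3K14Ac (50 nM apiece) forms over 30 min at RT, then faces library compounds up to 110 uM for another 30 min; AlphaScreen beads added, 20 min dark incubation, luminescence read.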
Sfp PPTase inh – qHTS Assay for Inhibitors of Bacillus subtilis Sfp phosphopantetheinyl transferase (PPTase); 4'-phosphopantetheinyl transferase ffp (Bacillus subtilis), Q9F4F7; Biochemical Sfp PPTase activity, qHTS; 3.5% of 310,000 active; Potency, µM, inactives show largest response in the series, negative = inhibition, hits mostly inhibitors;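 further: the enzyme is Sfp with the accession as filed and its product quenches rhodamine fluorescence; 0% = enzyme reaction without inhibitor and -100% = no enzyme wells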
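Step 1, compound plus 15 nM Sfp-PPTase, 15 min, room temperature. Step 2, add rhodamine-CoA (5 uM) and BHQ-2-YbbR (12.5 uM). Step 3, read 525/598 nm fluorescence at 0 and 30 min.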
L3MBTL1 block – qHTS Assay for the Inhibitors of L3MBTL1 | AlphaScreen L3MBTL1–H3K9me1 peptide binding | Lethal(3)malignant brain tumor-like protein 1 (Homo sapiens), Q9Y468 | AID 485360, 2010 | Potency, µM (doses to about 57.1 µM), inactives show at the top dose activity, negative = inhibition, most hits filed as inhibitors | 0.66% of 230,000 active; further: on the % scale 0 is the no-effect control and ±100 the full control effect; nearly all actives have a fitted effect of over 60% in size
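L3MBTL1 (50 nM) pre-complexed 30 min with biotinylated H3(1-15)K9me1 peptide (75 nM), then compounds added for 30 min at room temperature; AlphaScreen streptavidin donor/nickel chelate acceptor beads (10 ug/mL final) read after 30 min dark incubation.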
HP1b binding inh – HTS for Inhibitors of HP1-beta Chromodomain Interactions with Methylated Histone Tails; Chromobox protein homolog 1 (Homo sapiens), P83916; AID 540317, 2011; 0.56% of 390,000 active; Potency, µM (top dose mostly 114 µM), without a hit: at the top dose activity change, negative = inhibition, actives largely listed as inhibitors; AlphaScreen HP1-beta / biotin-H3K9me3 peptide binding; further: nearly all actives have a fitted effect of over 70% in size
Target sequence (P83916 whole entry, looked up): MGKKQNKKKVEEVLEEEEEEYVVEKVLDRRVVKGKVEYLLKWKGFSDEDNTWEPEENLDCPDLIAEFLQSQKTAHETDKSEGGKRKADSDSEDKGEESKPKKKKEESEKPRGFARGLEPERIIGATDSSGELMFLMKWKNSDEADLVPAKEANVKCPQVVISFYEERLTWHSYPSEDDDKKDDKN
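Compound inhibition of the preformed complex between 50 nM HP1-beta and 50 nM biotinylated H3K9me3 peptide was read by AlphaScreen. Buffer was PBS pH 7.4 with 0.01% Tween-20. Incubations ran 30 min at room temperature, with 10 ug/mL donor/acceptor beads.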
G9a inh – qHTS Assay for Inhibitors of Histone Lysine Methyltransferase G9a | 8.8% of 350,000 active | G9a H3K9 monomethylation, AlphaScreen, 2 h | Potency, µM (highest dose often 102 µM), for the others: top-dose activity, negative = inhibition, actives largely listed as inhibitors; further: on the % scale 0 is the no-effect control and ±100 the full control effect; nearly all actives have a fitted effect of over 75% in size
Target sequence (Q96KQ7 913-1193 limits assumed): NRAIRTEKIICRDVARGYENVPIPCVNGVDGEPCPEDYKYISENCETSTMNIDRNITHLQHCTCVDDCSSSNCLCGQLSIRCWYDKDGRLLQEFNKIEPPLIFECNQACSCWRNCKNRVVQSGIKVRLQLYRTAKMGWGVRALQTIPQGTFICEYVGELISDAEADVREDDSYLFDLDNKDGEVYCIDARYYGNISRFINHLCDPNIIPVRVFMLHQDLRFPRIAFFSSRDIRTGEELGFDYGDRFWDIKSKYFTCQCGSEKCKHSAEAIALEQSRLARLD
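Step 1: enzyme (final 20 nM) with compound, 15 min RT. Step 2: substrate peptide 500 nM and SAM 20 uM, 2 h RT. Step 3: anti-H3K9me1 antibody and AlphaScreen beads, 10 min, then plate read.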
Numbers without * were called inactive; ? = inconclusive; . = no result shown; [ ] = another dose, or the depositor's remark. The call rests on the fitted dose curve; in most records, active means well fitted curve in the direction sought with a large enough effect; inconclusive means small, poorly fitted or top-dose-only effect, or another doubt; inactive means no such curve, though single readings can be large; an effect the other way counts as inactive or inconclusive. Potency means the concentration at half of the fitted maximal effect.

SMILES	JMJD2A Tudor	BAZ2B block	Sfp PPTase inh	L3MBTL1 block	HP1b binding inh	G9a inh
COc1ccc(N2CCN(c3nc4c(c(=O)[nH]c(=O)n4C)n3Cc3cccc(C)c3)CC2)cc1	?	-34%	-8%	-15%	?	10µM*
CCC(=O)N1CCCc2cc(S(=O)(=O)Nc3ccc(C)c(C)c3)ccc21	-24%	.	.	.	11%	-26%[59 µM]
CC(=O)C1=C(NC(=O)c2ccccc2F)C[C@@H]2[C@H]1C2(C)C	-13%	-10%	-5%	.	35%	56µM*
Cc1[nH]c(=O)[nH]c(=S)c1C(=O)Nc1ccc(Cl)c(Cl)c1	8.9µM*	.	.	.	-42%	.
N#Cc1c(-c2cccnc2)c2c([nH]c1=S)CCCC2	1.4µM*	-6%	28µM*	2%	?	0.71µM*
CCOC(=O)Cc1csc(NC(=S)NC(=O)c2ccc(C)cc2)n1	-15%	5%	-12%	3%	43%	12%
Cc1cc(NC(=O)CSc2nc(-c3cccnc3)ccc2C#N)no1	-18%[11.4 µM]	4%	-16%	-5%	55%	?
COc1ccc(CC(=O)NNC(=O)CSc2nc(C)c(C)c(=O)[nH]2)cc1	-5%	3%	89µM*	.	-1%	-27%
Cc1cc(C(=O)CSc2ccc3c(c2)OCCO3)c(C)n1C1CC1	-26%	79µM*	-18%	-15%	-15%	?
O=c1c2ccccc2nc(-c2ccco2)n1/N=C/c1ccccc1O	-21%	1%	24%	6%	31%	0%[59 µM]
CCN(CC(=O)Nc1ccc(NC(C)=O)cc1)C(=O)c1cccc(Oc2ccccc2)c1	-19%	-1%	.	-3%	-2%	-3%
Cc1ccccc1-c1nnc(C2CCN(S(=O)(=O)c3ccc(Cl)cc3)CC2)o1	1%	-6%	.	.	39%	7.9µM*
Cc1cc(C)c(OCCN2CCCC2)c(Cl)c1	-100%	-32%	-16%	-3%	-22%	45µM*
Cc1nc2nc(SCC(=O)c3cccc([N+](=O)[O-])c3)[nH]c2cc1Br	-22%	-3%	3%	-3%	3%	?
COc1ccc(CCNC(=O)CS(=O)(=O)c2cn(CC(=O)N(C(C)C)C(C)C)c3ccccc23)cc1OC	-1%	-1%	-5%	.	25%	17%
Cc1ccc(NC(=O)CN2CCN(c3ccccn3)CC2)c(Cl)c1	-19%	-5%	79µM*	.	27%	-47%[59 µM]
CCOc1ccccc1CNC(=O)c1ccc(N2Cc3ccccc3Oc3ncccc32)s1	2%	-3%	.	.	37%	9%[59 µM]
CCOc1ccccc1NC(=O)CN1C(=O)COc2ccc(S(=O)(=O)N3CCCCC3)cc21	7%	-15%	.	.	61%	3%[59 µM]
CCOc1ccc(C(=O)NCCn2cc(SCC(=O)Nc3cc(C)on3)c3ccccc32)cc1	-19%	79µM*	?	0%	19%	-7%[59 µM]
Cc1ccc(C(NC(=O)N2CCOCC2)C(Cl)Cl)cc1F (stereo not drawn)	-6%	-2%	16%	0%	2%	45µM*
Cc1cccc(C)c1Nc1c(-c2ccccc2F)nc2cccc(C)n12	50µM*	?	.	.	?	18µM*
Cc1sc2nc(CC(=O)NN)[nH]c(=O)c2c1C	-10%	0%	?	5%	-9%	40µM*
COc1cccc(CNC(=O)c2cc(C)nc3c2c(C)nn3-c2cccc(F)c2)c1	69%	90%[57.1 µM]	.	.	116%	27%[59 µM]
O=C1C2CCCN2C(=O)N1CCCN1CCN(c2cccc(Cl)c2)CC1 (stereo not drawn)	-13%	1%	27%	-2%	32%	15%[59 µM]
Cc1cccc(NC(=O)CSC2=Nc3ccccc3C3=NC(CCC(=O)NCc4ccc(F)cc4)C(=O)N23)c1 (stereo not drawn)	-11%	3%	.	.	20%	3%[59 µM]
SMILES	JMJD2A Tudor	BAZ2B block	Sfp PPTase inh	L3MBTL1 block	HP1b binding inh	G9a inh
CCN(CC)c1ccc(NC(=O)c2cnc3c(-c4ccccc4)c(C)nn3c2C)c(C)c1	-25%	-23%	.	.	18%	?
COCC[N+]1(C)CCCCC1	?	-35%	5%	-13%	10%	4.5µM*
COCCNC(=O)CN(Cc1ccc2c(c1)OCO2)C(=O)CCC(=O)Nc1nccs1	28µM*	8%	16%	5%	-8%	-34%
COc1ccc(OC)c(/C=c2\sc3nc(-c4cccs4)nn3c2=O)c1	-17%	-4%	-19%	-8%	10%	11µM*
Cc1cc(=O)[nH]c(N/N=C2/CCCC/C2=C\c2ccccc2)n1	-4%[11.4 µM]	3%	2%	5%	-3%	45µM*
CCOc1ccc(CCNC(=O)c2sc3nc4n(c(=O)c3c2C)CCCC4)cc1OCC	-14%	56µM*	.	.	71%	-35%[59 µM]
CC(=O)c1cccc(NC(=O)CSC(=O)c2ccccc2)c1	5%	5%	-14%	16%	47%	20µM*
Cn1cccc1/C=C1\SC(=Nc2cccc(O)c2)NC1=O	?	25µM*	-20%	-17%	?	.
O=C(NNC(=S)NC(=O)c1ccccc1)c1ccc(O)cc1	-17%	6%	-4%	.	9%	13µM*
COc1ccc2[nH]c(=O)c(CNc3ccccc3C)cc2c1	-27%	-1%	22µM*	1%	-2%	10µM*
CC(=O)OC1CCC2(C)C3CCC4(C)C(CC5CCCCC54C(C)=O)C3CC(=O)[C@@]2(O)C1 (stereo partly drawn)	.	.	2%	.	.	.
COc1ccc(NCC(=O)N/N=C/c2c(C)nn(Cc3ccccc3)c2Cl)cc1	?	45µM*	-12%	?	-28%	?
O=C(CCN1CCN(C(c2ccccc2)c2ccccc2)CC1)N/N=C/c1ccc(O)cc1O	63µM*	?	5%	-15%	-32%	?
CC(C)C[C@H](NC(=O)[C@H]1O[C@@H]1C(=O)O)C(=O)NCCCCN=C(N)N	.	.	10%	.	.	.
CC#CCN1c2ccccc2[C@]23C[C@@H](C(=O)OC)N(S(=O)(=O)c4ccc(C(F)(F)F)cc4)C2=NC(C(=O)OC)=C(C(=O)OC)[C@H]13	.	.	11%	.	.	.
CC(=O)N1CCc2cc(Br)cc(S(=O)(=O)N3CCC(C(=O)O)CC3)c21	-13%	-30%	20%	.	0%	50µM*
C=CCn1c(-c2c(C)nc3cc(C)ccn23)n[nH]c1=S	10µM*	-4%	1.8µM*	5%	26%	10µM*
CC1=CCc2c(cc3oc(C)cc(=O)c3c2O)OC1	.	.	-9%	.	.	-39%[2.33 µM]
Cc1cc(NC(=O)CSc2cn(CCNC(=O)c3ccc(Cl)cc3)c3ccccc23)no1	-6%	-8%	8%	?	41%	?
